PubChem BioAssay AID1259341 (Broad Institute, 2017)
Values without a mark were called inactive. Calls of active or inactive are those of the source.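 The calls were made as follows: active = activity change under -35% in any replicate well, with more than 20 beads read in that well; inactive = the rest.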

These molecules were tested against Caspase recruitment domain-containing protein 9 (Homo sapiens) + E3 ubiquitin-protein ligase TRIM62 (Homo sapiens) (UniProt Q9H257+Q9BVG3) (assay: CARD9/TRIM62 protein interaction inhibitors – cell lysate, HEK293FT lysates, Luminex bead ELISA, primary screen (AID 1259341;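 also: PE anti-Flag signal of Flag-CARD9 captured by myc-TRIM62 beads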)). Conditions: PE fluorescence, hits give low values, concentration not given here.
Sequence of Caspase recruitment domain-containing protein 9 (Homo sapiens) + E3 ubiquitin-protein ligase TRIM62 (Homo sapiens) (Q9BVG3 whole entry, looked up, the tested form may be a part): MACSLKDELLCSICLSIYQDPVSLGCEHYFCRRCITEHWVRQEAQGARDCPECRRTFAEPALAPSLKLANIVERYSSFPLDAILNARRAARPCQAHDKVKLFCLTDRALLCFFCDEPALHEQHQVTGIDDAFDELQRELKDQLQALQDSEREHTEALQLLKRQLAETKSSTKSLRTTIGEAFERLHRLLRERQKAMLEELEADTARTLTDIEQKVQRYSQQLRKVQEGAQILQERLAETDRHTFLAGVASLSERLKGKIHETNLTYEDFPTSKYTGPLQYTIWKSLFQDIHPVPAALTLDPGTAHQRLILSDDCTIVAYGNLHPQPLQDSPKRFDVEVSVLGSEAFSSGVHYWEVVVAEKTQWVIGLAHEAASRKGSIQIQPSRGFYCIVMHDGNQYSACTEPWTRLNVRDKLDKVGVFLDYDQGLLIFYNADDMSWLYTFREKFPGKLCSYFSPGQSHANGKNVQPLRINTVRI
Sequence of Caspase recruitment domain-containing protein 9 (Homo sapiens) + E3 ubiquitin-protein ligase TRIM62 (Homo sapiens) (Q9H257 whole entry, looked up, the tested form may be a part): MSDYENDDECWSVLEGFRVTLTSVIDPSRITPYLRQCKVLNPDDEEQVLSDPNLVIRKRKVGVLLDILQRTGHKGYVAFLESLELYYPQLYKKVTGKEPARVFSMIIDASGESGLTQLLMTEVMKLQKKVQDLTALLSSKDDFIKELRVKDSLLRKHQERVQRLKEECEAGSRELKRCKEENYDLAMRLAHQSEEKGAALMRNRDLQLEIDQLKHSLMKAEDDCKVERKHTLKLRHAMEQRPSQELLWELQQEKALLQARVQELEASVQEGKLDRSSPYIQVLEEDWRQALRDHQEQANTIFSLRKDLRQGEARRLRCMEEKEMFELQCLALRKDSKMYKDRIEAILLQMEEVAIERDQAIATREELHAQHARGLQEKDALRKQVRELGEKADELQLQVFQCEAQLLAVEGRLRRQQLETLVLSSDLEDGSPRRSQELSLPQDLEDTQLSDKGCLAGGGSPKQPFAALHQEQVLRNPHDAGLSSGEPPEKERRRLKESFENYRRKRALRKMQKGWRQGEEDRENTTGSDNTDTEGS
Work on `Cc1cccc2nc(CSCc3ccco3)cn12` yielded an activity change, negative = inhibition of -4.69%. `CCc1cc2c(=O)n(Cc3ccco3)c(SC)nc2s1` showed an activity change, negative = inhibition of 1.18%. `O=S(=O)(Nc1nc2ccccc2nc1NCc1ccco1)c1ccccc1` was tested, and the activity change, negative = inhibition was 1.68%. Molecule `O=S(=O)(c1ccc(F)cc1)N1CN(Cc2ccco2)c2nc3ccccc3nc21` has an activity change, negative = inhibition of 26.6%. In the case of `COCCCNC(=O)C1CCN(c2ccc(N3CCOCC3)nn2)CC1`, the activity change, negative = inhibition was 28.3%. Work on `COc1ccc(-n2c(C)c3c(OC)cccc(=O)c3c2C)cc1` yielded an activity change, negative = inhibition of 3.94%. For `Cc1ccc2cc(CN(Cc3ccco3)S(C)(=O)=O)c(=O)[nH]c2c1`, the activity change, negative = inhibition was 5.89%. Work on `O=[N+]([O-])c1ccc2nn(Cc3ccccc3)cc2c1` yielded an activity change, negative = inhibition of 16.2%. With `CN(C)C(CN=C1NS(=O)(=O)c2ccccc21)c1ccco1` (stereo unspecified) the activity change, negative = inhibition was -0.48%. `O=C(Nc1ccc2oc(-c3ccncc3)nc2c1)c1ccc2c(c1)OCCO2` showed an activity change, negative = inhibition of -1.89%. `O=C1CC2(CCN(C(=O)Nc3ccccc3)CC2)CN1Cc1ccc(Cl)cc1` gave an activity change, negative = inhibition of -3.18%. With `O=C(O)COCC(=O)NCc1ccco1` the activity change, negative = inhibition was 1.03%. Work on `Cc1nc(C)c(C(=O)Nc2ncc([N+](=O)[O-])s2)o1` yielded an activity change, negative = inhibition of -6.18%. Molecule `COCC(=O)n1nc(-c2ccco2)nc1NCc1cccs1` has an activity change, negative = inhibition of -2.31%. For `Cc1cncc(-c2ccc(S(N)(=O)=O)cc2F)c1`, the activity change, negative = inhibition was -3.94%. `O=C1CC(c2ccco2)Cc2nc(N3CCc4ccccc4C3)ncc21` (stereo unspecified) gave an activity change, negative = inhibition of -4.59%. With `Nc1ccccc1Sc1nccc(C(F)(F)F)n1` the activity change, negative = inhibition was 3.66%. `O=C(NCC1CCCO1)c1cc(-c2ccco2)nc2ccccc12` (stereo unspecified) was tested, and the activity change, negative = inhibition was -3.93%. `CCN1CCOC(=O)C1CC(=O)Nc1cccc(C)c1` (stereo unspecified) was tested, and the activity change, negative = inhibition was -1.33%. Work on `COc1ccc2nc(-c3ccco3)c(-c3ccco3)nc2c1` yielded an activity change, negative = inhibition of -3.64%. `COc1ccc(Nc2nc(-c3nnc(-c4ccc(F)cc4)o3)nc3ccccc23)cc1Cl` gave an activity change, negative = inhibition of -3.07%. For `NC(=O)C1(N2CCCCC2)CCN(c2ncc(NC(=O)c3ccc(Cl)cc3)cc2C(=O)O)CC1`, the activity change, negative = inhibition was -54.5% (active). `C(=N\n1cnnc1SCc1ccccc1)/c1ccco1` was tested, and the activity change, negative = inhibition was 4.53%. With `Cc1ccc(C(=O)Nc2ccc(N3CCC(C(N)=O)(N4CCCCC4)CC3)c(C(=O)O)c2)cc1` the activity change, negative = inhibition was -42.4%. Molecule `COc1ccc(NC(=O)CN(C)C(=O)c2cc(-c3ccco3)nc3ccccc23)cc1` has an activity change, negative = inhibition of -8.21%. In the case of `Cc1ncnc(N2CCC(c3nccn3Cc3cccnc3)CC2)c1C`, the activity change, negative = inhibition was -10.5%. `CC(C)C(CC(=O)NCc1ccco1)c1ccco1` (stereo unspecified) showed an activity change, negative = inhibition of -8.54%. `O=C(N/N=C/C=C/c1ccco1)c1cncc(Br)c1` gave an activity change, negative = inhibition of -8.78%. For `CCOC(=O)c1[nH]c(Cc2[nH]c(C(=O)OCC)c(C)c2C)c(C)c1C`, the activity change, negative = inhibition was -0.0423%. Molecule `Cc1ccc(C)n1Nc1nc(O)cs1` has an activity change, negative = inhibition of 1.72%. Work on `O=c1oc(/C=C/c2ccc([N+](=O)[O-])s2)nc2ccccc12` yielded an activity change, negative = inhibition of -7%. `C[C@H](CO)N1C[C@H](C)[C@@H](CN(C)C(=O)C2CCCCC2)OCCCC[C@H](C)Oc2ccc(NS(=O)(=O)c3cccs3)cc2C1=O` showed an activity change, negative = inhibition of 6.34%. In the case of `CC(=O)c1cccc(OCC(=O)N(C)CC(=O)NCc2ccco2)c1`, the activity change, negative = inhibition was -22.5%. For `Cc1scc(C(=O)NCc2ccco2)c1-c1ccccc1`, the activity change, negative = inhibition was 1.82%. In the case of `CCc1ccc(Nc2nc(C(=O)NCc3ccc(N(C)C)cc3)nc3ccccc23)cc1`, the activity change, negative = inhibition was -21%. In the case of `NC(=O)C1(N2CCCCC2)CCN(c2ccc(NC(=O)c3ccccc3F)cc2C(=O)O)CC1`, the activity change, negative = inhibition was -30%.
